This note sets out measurements from publication PMC3315485, “Probing the Informational and Regulatory Plasticity of a Transcription Factor DNA–Binding Domain”.

Positions count from the first letter of the chain named.

In one test the target is T1, MarA wild type (WQR) (Escherichia coli, UniProt P0ACH5 1-127).
T1 sequence: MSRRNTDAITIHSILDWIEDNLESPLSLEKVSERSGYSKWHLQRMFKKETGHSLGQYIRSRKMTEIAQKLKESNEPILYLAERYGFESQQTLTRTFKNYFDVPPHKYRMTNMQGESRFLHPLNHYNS
Description: MITOMI; MITOMI, 295 K (22 C); buffer, salt and pH not stated in the material; high values mean tight binding. As to conditions: protein: ivt; label: fluorescent; dsDNA, one strand shown. The essentials:
(§1)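 MarA protein variants were made by in vitro transcription and translation with the RTS E. coli HY kit and fluorescently labelled by adding tRNA-lys-bodipy-fl. Each was tested by MITOMI against 64 synthesized variants of the mar binding site, with protein and DNA fluorescence read on Genepix at 295K. Association constants were measured by MITOMI, and each site's value is expressed relative to the highest-affinity site for that protein variant.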
Turning to ATGTAGCGTTTTGCTAAAT, the binding signal is 0.284 Ka relative to the best site of the variant.

As to ATGTTTCGTTTTGCTAAAT, the binding signal was 0.217 Ka relative to the best site of the variant.

For ATGTACCGTTTTGCTAAAT, the binding signal was 0.215 Ka relative to the best site of the variant.

For ATGACCCGTTTTGCTAAAT, the binding signal was 0.32 Ka relative to the best site of the variant.

Take ATGAGGCGTTTTGCTAAAT: the binding signal is 0.283 Ka relative to the best site of the variant.

With ATGCCGCGTTTTGCTAAAT, the binding signal is 0.414 Ka relative to the best site of the variant.

Regarding ATGCTGCGTTTTGCTAAAT, the binding signal is 0.442 Ka relative to the best site of the variant.

Consider ATGTTACGTTTTGCTAAAT, for which the binding signal was 0.288 Ka relative to the best site of the variant.

For the sequence ATGAGCCGTTTTGCTAAAT, the binding signal was 0.237 Ka relative to the best site of the variant.

ATGGCTCGTTTTGCTAAAT: the binding signal is 0.35 Ka relative to the best site of the variant.

For ATGGCCCGTTTTGCTAAAT, the binding signal is 0.293 Ka relative to the best site of the variant.

Regarding ATGATTCGTTTTGCTAAAT, the binding signal is 0.264 Ka relative to the best site of the variant.

Consider ATGTCACGTTTTGCTAAAT, for which the binding signal is 0.38 Ka relative to the best site of the variant.

Turning to ATGTGTCGTTTTGCTAAAT, the binding signal is 0.284 Ka relative to the best site of the variant.

Turning to ATGGACCGTTTTGCTAAAT, the binding signal was 0.196 Ka relative to the best site of the variant.

On to ATGAAGCGTTTTGCTAAAT, for which the binding signal was 0.256 Ka relative to the best site of the variant.

On to ATGGTTCGTTTTGCTAAAT, for which the binding signal is 0.203 Ka relative to the best site of the variant.

For the sequence ATGTGACGTTTTGCTAAAT, the binding signal is 0.253 Ka relative to the best site of the variant.

Turning to ATGTATCGTTTTGCTAAAT, the binding signal was 0.282 Ka relative to the best site of the variant.

In the case of ATGCTTCGTTTTGCTAAAT, the binding signal was 0.341 Ka relative to the best site of the variant.

Consider ATGGAGCGTTTTGCTAAAT, for which the binding signal was 0.262 Ka relative to the best site of the variant.

Consider ATGTAACGTTTTGCTAAAT, for which the binding signal is 0.345 Ka relative to the best site of the variant.

For ATGTCGCGTTTTGCTAAAT, the binding signal is 0.426 Ka relative to the best site of the variant.

Take ATGATGCGTTTTGCTAAAT: the binding signal was 0.319 Ka relative to the best site of the variant.

With ATGATACGTTTTGCTAAAT, the binding signal is 0.279 Ka relative to the best site of the variant.

As to ATGCTCCGTTTTGCTAAAT, the binding signal is 0.244 Ka relative to the best site of the variant.

Take ATGCCACGTTTTGCTAAAT: the binding signal was 0.646 Ka relative to the best site of the variant.

In the case of ATGCGCCGTTTTGCTAAAT, the binding signal was 0.223 Ka relative to the best site of the variant.

As to ATGTCCCGTTTTGCTAAAT, the binding signal was 0.181 Ka relative to the best site of the variant.

Consider ATGGGACGTTTTGCTAAAT, for which the binding signal is 0.34 Ka relative to the best site of the variant.

Regarding ATGAATCGTTTTGCTAAAT, the binding signal is 0.215 Ka relative to the best site of the variant.

As for ATGGATCGTTTTGCTAAAT, the binding signal was 0.224 Ka relative to the best site of the variant.

In the next test the target is T2, MarA RQR (Escherichia coli, UniProt P0ACH5 1-127, W40R).
T2 sequence: T1 sequence with W40R
Described as above. As to conditions: protein: ivt; label: fluorescent; dsDNA, one strand shown. Put shortly: as §1
As to ATGTAGCGTTTTGCTAAAT, the binding signal was 0.0898 Ka relative to the best site of the variant.

Turning to ATGTTTCGTTTTGCTAAAT, the binding signal is 0.214 Ka relative to the best site of the variant.

Turning to ATGTACCGTTTTGCTAAAT, the binding signal was 0.142 Ka relative to the best site of the variant.

Consider ATGACCCGTTTTGCTAAAT, for which the binding signal is 0.701 Ka relative to the best site of the variant.

As for ATGAGGCGTTTTGCTAAAT, the binding signal was 0.103 Ka relative to the best site of the variant.

In the case of ATGCCGCGTTTTGCTAAAT, the binding signal was 0.195 Ka relative to the best site of the variant.

Turning to ATGCTGCGTTTTGCTAAAT, the binding signal was 0.169 Ka relative to the best site of the variant.

On to ATGTTACGTTTTGCTAAAT, for which the binding signal is 0.135 Ka relative to the best site of the variant.

Take ATGAGCCGTTTTGCTAAAT: the binding signal is 0.107 Ka relative to the best site of the variant.

As for ATGGCTCGTTTTGCTAAAT, the binding signal was 0.759 Ka relative to the best site of the variant.

As for ATGGCCCGTTTTGCTAAAT, the binding signal was 0.811 Ka relative to the best site of the variant.

With ATGATTCGTTTTGCTAAAT, the binding signal was 0.122 Ka relative to the best site of the variant.

Regarding ATGTCACGTTTTGCTAAAT, the binding signal was 0.819 Ka relative to the best site of the variant.

Take ATGTGTCGTTTTGCTAAAT: the binding signal is 0.132 Ka relative to the best site of the variant.

Turning to ATGGACCGTTTTGCTAAAT, the binding signal is 0.106 Ka relative to the best site of the variant.

As for ATGAAGCGTTTTGCTAAAT, the binding signal is 0.0942 Ka relative to the best site of the variant.

With ATGGTTCGTTTTGCTAAAT, the binding signal was 0.13 Ka relative to the best site of the variant.

For ATGTGACGTTTTGCTAAAT, the binding signal is 0.11 Ka relative to the best site of the variant.

Take ATGTATCGTTTTGCTAAAT: the binding signal was 0.121 Ka relative to the best site of the variant.

As to ATGCTTCGTTTTGCTAAAT, the binding signal was 0.157 Ka relative to the best site of the variant.

Consider ATGGAGCGTTTTGCTAAAT, for which the binding signal was 0.119 Ka relative to the best site of the variant.

With ATGTAACGTTTTGCTAAAT, the binding signal is 0.135 Ka relative to the best site of the variant.

ATGTCGCGTTTTGCTAAAT: the binding signal was 0.635 Ka relative to the best site of the variant.

Consider ATGATGCGTTTTGCTAAAT, for which the binding signal is 0.106 Ka relative to the best site of the variant.

Turning to ATGATACGTTTTGCTAAAT, the binding signal was 0.108 Ka relative to the best site of the variant.

Consider ATGCTCCGTTTTGCTAAAT, for which the binding signal is 0.108 Ka relative to the best site of the variant.

ATGCCACGTTTTGCTAAAT: the binding signal was 0.243 Ka relative to the best site of the variant.

Turning to ATGCGCCGTTTTGCTAAAT, the binding signal is 0.154 Ka relative to the best site of the variant.

As to ATGTCCCGTTTTGCTAAAT, the binding signal was 1 Ka relative to the best site of the variant.

ATGGGACGTTTTGCTAAAT: the binding signal was 0.136 Ka relative to the best site of the variant.

With ATGAATCGTTTTGCTAAAT, the binding signal was 0.091 Ka relative to the best site of the variant.

In the case of ATGGATCGTTTTGCTAAAT, the binding signal was 0.112 Ka relative to the best site of the variant.
